The whole screen tested about 330,000 compounds, of which about 80 (0.02%) were called active. Calls come from the whole dose curve; as a rule, active = well fitted activation curve with a large enough effect; inconclusive = small, poorly fitted or top-dose-only effect; inactive = flat fitted curve, though single readings scatter. The entries come from a sample that favours actives as a whole.
Potency is the fitted concentration of half-maximal effect.

Beta-2 adrenergic receptor (Homo sapiens), sequence (P07550 whole entry, looked up): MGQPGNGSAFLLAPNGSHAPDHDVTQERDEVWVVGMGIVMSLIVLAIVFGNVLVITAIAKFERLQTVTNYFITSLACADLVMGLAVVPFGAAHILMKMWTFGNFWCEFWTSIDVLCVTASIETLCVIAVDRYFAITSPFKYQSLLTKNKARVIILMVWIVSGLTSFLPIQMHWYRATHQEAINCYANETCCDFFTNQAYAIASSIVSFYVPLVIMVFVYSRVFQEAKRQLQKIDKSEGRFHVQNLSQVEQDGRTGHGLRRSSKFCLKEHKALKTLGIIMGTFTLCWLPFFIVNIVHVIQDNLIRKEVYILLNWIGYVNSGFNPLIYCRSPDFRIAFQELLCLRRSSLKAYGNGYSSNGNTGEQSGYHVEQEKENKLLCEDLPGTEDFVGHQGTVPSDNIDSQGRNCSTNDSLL

This assay deals with Beta-2 adrenergic receptor (Homo sapiens) (UniProt P07550). Put plainly: qHTS assay of beta-arrestin-biased ligands of beta2-adrenergic receptor.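 For activation: 0% = DMSO controls and full agonism = EC100 isoproterenol or metaproterenol.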 Note: nearly all actives have a fitted effect of over 65% in size. As to conditions: beta-arrestin recruitment to beta2AR, cell-based reporter; series mostly up to 46.1 µM; activation: at the top concentration. An excerpt:
NIH Molecular Libraries Probe Production Network [MLPCN]
NIH Chemical Genomics Center [NCGC]
PI: Bryan Roth and Bob Lefkowitz
The concept of biased agonism is an emerging concept of molecular pharmacology which proposes that seven transmembrane receptors (7TMRs) or G protein-coupled receptors (GPCRs), exist in multiple signaling conformations and complexes and that ligands (either agonists or antagonists) can induce signaling biased responses for distinct signal transduction cascades.
Furthermore, accumulating evidence over the last decade has drawn attention to a novel function of beta-arrestins as signal transducers that scaffold various signaling molecules upon activation of 7TMRs. […] This beta-arrestin-biased signaling presumably leads to distinct physiological outcomes from those by G protein activation.
Additionally, the active receptor conformations which […] on this beta-arrestin signaling are likely different from those activating G protein signaling
The goal of this screening project will be to discover and optimize novel beta-arrestin-biased ligands for beta2-AR signaling. A luminescent cell-based assay for beta2-AR-mediated agonism, known as the Tango assay, has been validated in which ligand binding of a recombinant beta2-AR and subsequent recruitment of a recombinant beta-arrestin lead to the release of the transcriptional activator tTA, which upregulates transcription of a tTA-responsive luciferase gene. […] Compounds were screened as a concentration-titration series that ranged from 46 microM to 0.6 nM.
NCGC Assay Protocol Summary:
Tango cells were dispensed into white, solid, tissue-culture-treated 1536-well plates at 1500 cells/well in DMEM, containing 1% fetal bovine serum (FBS). Then, 23 nL of compounds or DMSO were delivered to each well using a pin tool. Plates were incubated at 37 degrees C, 5% CO2 for 18 hr. Then 2.5 uL luminescent substrate mix (in-house prepared: 150 mM Tris-Cl, pH 7.6, 3 mM MgCl2, 1% Triton X-100, 5 mM DTT, 0.5 mM CoA, 0.15 mM ATP, 0.44 mM D-luciferin, final concentrations) was added to each well. Plates were then incubated for 15 minutes at room temperature, and subsequently measured on a ViewLux plate reader for luminescent signal using a clear filter with a 10 second exposure and 2x binning. The %Activity was determined from the corrected luminescence values.
Concentration-response curves were fitted to the signals arising from the resulting luminescence. The concentration-effect curves were then classified based on curve quality (r2), response magnitude and degree of measured activity, and compounds were subsequently categorized based on their curve class.
Keywords: biased agonism, beta2-AR, beta-arrestin, GPCR, 7TMR, Tango, luminescence, MLSMR, MLPCN, NIH Roadmap, qHTS, NCGC
In the case of `CCCN1CCN(C(=O)Cn2ncc3ccccc32)CC1`, the “activation” value is -1.82% (inactive).
The same measure, in the same setting: next, `Cc1cccc(C(=O)NNC(=O)CSc2nnc(C(C)C)n2C)c1`: 0.405% (inactive); `CCOC(=O)N/N=C1\CC(C)S(=O)(=O)c2ccc(Cl)cc21` (stereo unspecified): 0.455% (inactive).
As for `Cc1nnc(SCC(=O)Nc2ccc(S(=O)(=O)Nc3ccc(Cl)nn3)cc2)s1`, the “activation” value was -0.792% (inactive).
On to `Oc1ccc(N=Cc2sc3ccccc3c2Cl)cc1`, for which the Potency was 13 µM (active).
Turning to `COc1ccc(CC(=O)NCc2nnc(SCC(=O)Nc3ncc(C)s3)n2C)cc1`, the “activation” value was -0.188% (inactive).
Still for that read-out and setting: the result for `Cc1c(Cl)cccc1NC(=O)NCc1ccc(C)n1C` reads 0.368% (inactive); that for `COc1ccc(OCC(=O)NCCc2ccc(S(N)(=O)=O)cc2)cc1`, -0.147% (inactive); that for `CC(C(=O)N1CCOCC1)N1c2cccc3cccc(c23)S1(=O)=O` (stereo unspecified), -0.178% (inactive).
On to `CCN1CCCC1CNC(=O)Cn1cnc2ccc(S(=O)(=O)N3CCC(C)CC3)cc2c1=O` (stereo unspecified), for which the “activation” value was -0.835% (inactive).
Turning to `COc1ccc(OC)c(CNC(=O)c2cc(=O)[nH]c3ccc(S(=O)(=O)N4CCCC4)cc23)c1`, the “activation” value is 0.0882% (inactive).
Regarding `Cc1ccccc1C1=NC(C(F)(F)F)(C(F)(F)F)c2c(n(-c3ccc(F)cc3)c(=O)[nH]c2=O)N1`, the “activation” value is 2.31% (inactive).
As for `COc1ccc(NC(=O)C2CCC(CNS(=O)(=O)c3csc(C(N)=O)c3)CC2)cc1OC` (stereo unspecified), the “activation” value is 0.217% (inactive).
Same read-out and setting: next, `CCOC(=O)N1CCC(N(CCOC)C(=O)Nc2ccc(C)c(C)c2)CC1`: -1.07% (inactive); `Cc1csc2ncc(C(=O)N(Cc3ccccc3)c3ccccn3)c(=O)n12`: -0.435% (inactive); `O=C(Nc1cc(-c2nn(CC(=O)N3CCCCC3)c(=O)c3ccccc23)ccc1N1CCOCC1)c1ccc(Cl)cc1`: -0.799% (inactive).
As to `CCOC(=O)C1CCN(Cc2coc3ccc(Cl)cc3c2=O)CC1`, the “activation” value was -0.282% (inactive).
With `CCn1ccnc1CN1CCCC(C(=O)c2ccc3c4c(cccc24)CC3)C1` (stereo unspecified), the “activation” value is 7.21% (inactive).
On to `CCCCN=C1N/C(=C\c2ccco2)C(=O)N1c1ccccc1`, for which the “activation” value was 0.239% (inactive).
Take `COc1ccc(OC)c(NC(=O)c2sc3nc(C)cc(C)c3c2N)c1`: the “activation” value was 0.456% (inactive).
As for `CC1CC1C(=O)OCC(=O)Nc1cccc(F)c1` (stereo unspecified), the “activation” value is -0.288% (inactive).
With `Cc1cccc(C)c1N1C(=O)CN(Cc2ccccc2)C1=S`, the “activation” value was -0.274% (inactive).
On the same count and under the same terms, next, `O=C(Cn1cncn1)N/N=C/c1c2ccccc2cc2ccccc12`: 0.226% (inactive); `CCn1cc(C(=O)Nc2cc(C)ccc2C)c(=O)c2ccc(C)nc21`: 0.25% (inactive); `CCCOc1ccc(Cc2c(Cl)nc(SC)nc2NC)cc1`: 0.211% (inactive).
For the compound `COC(=O)c1sc(SC)c(S(=O)(=O)C(C)C)c1N/N=C(\C#N)S(=O)(=O)c1ccccn1`, the “activation” value is -0.888% (inactive).
In the case of `Cn1c(SCC(=O)N2CCCC2)nnc1-c1cccs1`, the “activation” value is 0.281% (inactive).
The same measure, in the same setting: next, `Cc1cc(Cl)ccc1NC(=S)N1CCC(C(N)=O)(N2CCCCC2)CC1`: -0.676% (inactive); `COc1ccc(CS(=O)/C(Cl)=C(/Cl)C(=O)Nc2ccc(OC)nc2)cc1` (stereo unspecified): -0.108% (inactive).
Regarding `CCOc1ccc(C(C)=O)cc1COC(=O)c1cnc(Cl)c(Cl)c1`, the “activation” value is 0.0917% (inactive).
Same read-out and setting: next, `CCOC(=O)Cn1c(O)c(N=NC(=O)CNC(=O)Cc2ccccc2)c2ccccc21`: 0.315% (inactive); `COc1cc(C)c(C(C)C)cc1S(=O)(=O)n1ccnc1`: 0.444% (inactive).
Regarding `CCc1ccc2oc(=O)cc(CN3CCCCC3C)c2c1` (stereo unspecified), the “activation” value is 0.329% (inactive).
The same measure, in the same setting: the result for `CC1(c2ccc(Cl)cc2Cl)NC(=O)N(CC(=O)Nc2cccnc2Cl)C1=O` (stereo unspecified) reads 0.107% (inactive); that for `COc1ccc(-n2nnnc2SCC(=O)NCc2cccs2)cc1`, 0.169% (inactive); that for `O=C(NCCc1ccc(C(F)(F)F)cc1)c1ccc2c(c1)OCO2`, 0.112% (inactive).
Same read-out and setting: the result for `CCOc1cc2[nH]c(=S)n(CCCN3CCCC3=O)c(=O)c2cc1OCC` reads -0.317% (inactive); that for `CC12C(=O)N(c3ccccc3)C(=O)C1C(c1ccccc1)N1CCCN12` (stereo unspecified), -0.468% (inactive).
Still for that read-out and setting: next, `CCCOC1CCCN(C(=O)c2cc(COc3cncc(Cl)c3)on2)C1` (stereo unspecified): 0.0549% (inactive); `Cc1cc(S(=O)(=O)c2cc3ccc(O)c(C)c3oc2=O)ccc1F`: 0.271% (inactive).
`CC1(C)CC(N(Cc2ccccc2)C(=O)Cc2ccccc2)CCO1` (stereo unspecified): the “activation” value is 0.0559% (inactive).
`Cc1ccccc1-n1nc(C)c2c1N=C1C(Cl)=CC(Cl)=CN1C2c1ccc(C(=O)O)cc1` (stereo unspecified): the “activation” value was -0.645% (inactive).
For `COc1ccccc1N1CC(C(=O)Nc2nnc(SCC(=O)NC(C)C)s2)CC1=O` (stereo unspecified), the “activation” value is -0.293% (inactive).
Consider `COC(=O)c1ccc(-c2c(-c3ccccc3)ncc3cc(OC)c(OC)cc23)cc1`, for which the “activation” value is 0.148% (inactive).
Take `COC(=O)c1sc(NC(=O)COC(=O)C2CCC2)c(C(=O)OC)c1C`: the “activation” value is -0.283% (inactive).
The same measure, in the same setting: next, `C=CCN(c1ccccc1C(=O)NCC(=O)OCC)S(=O)(=O)c1ccc(C)cc1`: -0.554% (inactive); `COc1ccccc1OCCn1c(SCC(N)=O)nc2ccccc21`: -0.935% (inactive).
As for `COCCn1c(SCC(=O)Nc2cc(OC)ccc2OC)nc2c(c1=O)SC(C)C2` (stereo unspecified), the “activation” value was -0.395% (inactive).
`COc1ccc(CC(NC(C)=O)C(=O)NC2CCN(C(=O)C3CC3)CC2)cc1OC` (stereo unspecified): the “activation” value was 0.0754% (inactive).
Regarding `CCCn1c(C(Cc2ccccc2)NC(=O)COC)nc2ccccc21` (stereo unspecified), the “activation” value was 0.278% (inactive).
For `COc1ccc(S(=O)(=O)N(C)C[C@H]2Oc3ccc(NS(=O)(=O)c4cccs4)cc3CC(=O)N([C@H](C)CO)C[C@H]2C)cc1`, the “activation” value is 0.0688% (inactive).
Still for that read-out and setting: next, `CCSc1nc2c(c(=O)[nH]1)C(c1cccnc1)C(C(=O)OC(C)C)=C(C)N2` (stereo unspecified): 2.44% (inactive); `O=C1CSc2ccc(S(=O)(=O)NCc3ccccc3)cc2N1`: 0.128% (inactive); `CCn1c(CC(=O)Nc2ccc(C)cc2)nnc1SCC(=O)Nc1nc(C)cs1`: -1.04% (inactive).
Regarding `CCN(c1ccccc1)S(=O)(=O)c1ccc(C(=O)Nc2ccccc2OC)cc1`, the “activation” value is 0.146% (inactive).
Still for that read-out and setting: next, `CCCOc1ccc(C2=CSC3=NCCN23)cc1Cl`: 0.319% (inactive); `Cc1ccc(NC(=O)CS(=O)CC(=O)N(c2ccccc2)C(C)C(=O)NC2CCCC2)cc1` (stereo unspecified): -0.262% (inactive).
Still for that read-out and setting: next, `CC(C)CCNC(=O)CN(C(=O)Cn1nnc(-c2ccc(F)cc2)n1)C1CCCC1`: -0.252% (inactive).
As for `Cc1ccsc1C(=O)OCC(=O)NCCc1ccccc1`, the “activation” value is -0.289% (inactive).
On to `COc1ccc2c(c1)CCc1cn3ncc(C#N)c3nc1-2`, for which the “activation” value was -0.718% (inactive).
On to `CCOCCCNC(=O)c1cn(CC(C)C)c(=O)c2c1c1ccccc1n2C`, for which the “activation” value was -0.285% (inactive).
Regarding `COc1ccc(/C(O)=C2/C(=O)C(=O)N(CC3CCCO3)C2c2ccc(OC)c(OC)c2)cc1` (stereo unspecified), the “activation” value is -0.248% (inactive).
On the same count and under the same terms, next, `O=C(O)C1CCCN1S(=O)(=O)c1ccc2c(c1)CCC2` (stereo unspecified): -0.269% (inactive).
For the compound `Cc1cc(OCCOc2cccc3cccnc23)c(C)cc1Cl`, the “activation” value is 0.256% (inactive).
On to `Cc1nn(-c2ccccc2)c2sc(C(=O)N(Cc3ccco3)C(C)C(=O)NC(C)(C)C)cc12` (stereo unspecified), for which the “activation” value is -0.496% (inactive).
`CCOC(=O)N1CCN(S(=O)(=O)N2CCCC(C(=O)NCCCN3CCC(C)CC3)C2)CC1` (stereo unspecified): the “activation” value is 0.177% (inactive).

The values above are taken from PubChem BioAssay AID492947 (National Center for Advancing Translational Sciences (NCATS), 2010).
